# Data published in the supplement of paper PMC3334620.
# Over roughly 33,000 sequences, “E-score (-0.5 to 0.5)” has its median near -0.036; the highest 2% begin near 0.37. For the sample, the highest values were picked, then their nearest neighbours and some sequences at random.
# Biological target: T1, Yer064c (UniProt P40041)
# T1 sequence: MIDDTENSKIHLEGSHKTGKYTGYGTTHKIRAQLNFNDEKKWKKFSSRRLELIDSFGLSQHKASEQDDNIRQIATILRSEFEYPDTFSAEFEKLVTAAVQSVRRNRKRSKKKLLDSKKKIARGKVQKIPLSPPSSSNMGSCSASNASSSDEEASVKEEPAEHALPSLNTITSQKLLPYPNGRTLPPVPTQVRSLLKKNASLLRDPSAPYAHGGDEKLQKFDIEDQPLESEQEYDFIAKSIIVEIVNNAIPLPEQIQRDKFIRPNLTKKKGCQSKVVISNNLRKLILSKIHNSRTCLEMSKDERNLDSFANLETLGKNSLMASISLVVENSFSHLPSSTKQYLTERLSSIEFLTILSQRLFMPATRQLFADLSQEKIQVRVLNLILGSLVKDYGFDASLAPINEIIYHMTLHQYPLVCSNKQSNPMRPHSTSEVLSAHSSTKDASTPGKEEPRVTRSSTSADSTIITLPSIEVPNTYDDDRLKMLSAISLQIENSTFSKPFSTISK
# Experiment: PBM E-score (8-mer binding enrichment) (E-score (-0.5 to 0.5)); higher = stronger / more preferred TF binding
# Settings: protein concentration: 200 nM; construct: GST-full length
# Protocol: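 Universal 'all 10-mer' protein binding microarrays (Agilent AMADID 015681) probed with GST-tagged S. cerevisiae TFs (full-length or DBD) made by in vitro transcription/translation (PURExpress), about 100-200 nM. Bound TF was detected with fluorescent anti-GST. Each ungapped 8-mer (which stands for itself and its reverse complement) is scored by the PBM enrichment score (E-score), a modified Wilcoxon-Mann-Whitney statistic from -0.5 to +0.5, computed with the Universal PBM Analysis Suite. Scale: above 0.35 generally sequence-specific binding.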
row,Sequence,PBM E-score
1,ATAAAGAC,0.196
2,CCAGAGGA,0.00907
3,CTGATTAA,0.405
4,CACTATGC,0.0417
5,CCAGTCAG,0.248
6,AGTCAAAG,0.406
7,CGAGACGA,-0.0652
8,GGAGATCC,-0.237
9,CGGAATCC,-0.0704
10,GATTAATC,0.391
11,CAGACTCC,0.187
12,CGGCAAAA,-0.235
13,ATGCAACC,-0.254
14,TCCAGCCA,-0.198
15,CACGTGTA,-0.0349
16,CTCCCGAG,0.0821
17,CACTAGTA,-0.0969
18,ACGACTTG,0.17
19,TCGAATCA,0.369
20,AAGGACCA,-0.026
21,CGCGTAAC,-0.139
22,ACAAGACA,-0.114
23,AACGGTGT,-0.021
24,ACTCATAG,0.385
25,AACGACTG,0.133
26,AGCGGAAG,-0.191

row,Sequence,PBM E-score
1,CCATCCTA,0.0627
2,CAGTCACG,0.413
3,AACGACTC,0.427
4,ACTCTCAC,0.173
5,GTTGGTGA,0.115
6,CTGATTTA,0.238
7,CGCGAGCC,0.0358
8,TTCAGCAA,-0.00768
9,CATCTGTA,-0.0129
10,AGAAGACT,0.368
11,GAAGAGCC,-0.222
12,AGGACTGA,0.244
13,CACTCTGC,-0.0532
14,AGTGACTG,0.403
15,AGCAGGTA,-0.131
16,CAAGACTC,0.429
17,AGATGTCG,-0.0862
18,ATGGGCTG,-0.0763
19,AAACGGGG,-0.128
20,AACTCATT,0.2
21,AAGAAACG,-0.028
22,CAATTCCA,-0.297
23,ATGTAACG,-0.038
24,CTAGAGGC,-0.0949
25,ACGGCCTG,-0.12
26,CCCGCGAA,0.0838

row,Sequence,PBM E-score
1,GGACTACC,0.284
2,CGCTCCCG,0.17
3,GCTCCAAC,-0.164
4,ATAATCAC,0.385
5,ATAGGCAG,-0.0153
6,GTTAGTGA,0.171
7,AATCTTCT,0.201
8,CGACTACC,0.383
9,AGACGACT,0.397
10,ATAGTCGG,0.256
11,ATCAGTCA,0.434
12,CAAACGCA,-0.0486
13,GGGAGCTA,-0.13
14,CAGTCAGG,0.333
15,AGTCTCCA,0.27
16,AGGTCACC,0.00721
17,ATGACTTG,0.435
18,GTAGCATA,-0.262
19,GGTCGTGA,-0.0505
20,AAATGCCC,-0.188
21,AACGTCCG,-0.343
22,TGAAGTAA,0.0152
23,AAGTGATG,0.0804
24,AGGATTAA,0.253
25,GAAACTAC,0.00139
26,GAAGTCAA,0.357

row,Sequence,PBM E-score
1,CTGACTTA,0.407
2,AGACGACG,-0.265
3,CGATAGTA,0.032
4,GGTCAAAA,0.0441
5,AACCTATA,0.0106
6,GCTCACAA,0.0192
7,AGACACCG,0.11
8,ACCAGCGG,-0.133
9,CACTCCTA,-0.0701
10,GATTAACC,0.294
11,TCAGTCAA,0.348
12,ATATCTAA,0.128
13,ATGCCAGA,-0.0495
14,ACGGATAA,-0.0519
15,CACGACGA,0.044
16,CACTCCCC,-0.147
17,ACGACGCC,-0.211
18,ACAGGGCA,-0.128
19,CTCTCGAC,-0.0566
20,AATCATTA,0.397
21,GTTCAGAA,0.00278
22,ACTCAGTC,0.411
23,CAGCTTTA,-0.123
24,ACATGAGT,0.375
25,CCAAGTCA,0.317
26,TCAAGTCA,0.379

row,Sequence,PBM E-score
1,CCAACAAA,-0.069
2,ACCGCCCA,-0.117
3,GAACCGTC,-0.209
4,GTGAGAAA,-0.0285
5,TGGTCAAA,-0.0461
6,TGATTACA,0.41
7,GGAGTTAC,-0.0565
8,GGCCTACA,-0.0963
9,AGGATCGG,-0.209
10,CAGGACTC,0.344
11,ACTCATCC,0.455
12,AATAGAAA,-0.119
13,CACAGTCG,0.203
14,GATTCGAA,0.207
15,AGTCATCG,0.492
16,AGAGACTC,0.386
17,AGTCAGTG,0.427
18,CTTGAGTA,0.233
19,AATTGACG,-0.178
20,AACTCTGC,0.0728
21,CCAGAAAG,0.0675
22,AGATAGTA,0.177
23,GGCTATCA,-0.11
24,CAACTCCC,-0.15
25,ATGTCTCG,0.17
26,ACTACTCA,0.344

row,Sequence,PBM E-score
1,AATCAAGA,0.235
2,GACCTGTA,-0.193
3,CAAAGTCC,-0.222
4,ATTCATTC,0.122
5,CTGGTTAA,0.162
6,TCTCACCA,-0.117
7,TAGTCATA,0.489
8,GAAGTGCC,-0.336
9,AAGTTTCT,0.0369
10,TACGACAA,0.0113
11,AGCCATAG,0.199
12,GCATTTCC,-0.0262
13,AAACTAAT,0.243
14,CGTGGACA,-0.323
15,CGTCTTAA,-0.00451
16,CCTTCCCA,-0.0175
17,AACGGTGC,-0.101
18,ACAAGTCT,0.0793
19,GCAGTCAC,0.435
20,CAAAGTCA,0.399
21,GTAGTCAC,0.479
22,AGCAAATA,-0.157
23,ATGAGTAA,0.386
24,CGTCGTCA,-0.142
25,GGTCGTCA,0.00372
26,GATTCAAC,0.385

row,Sequence,PBM E-score
1,AAATCATA,0.387
2,CGAATCCC,-0.125
3,AACTACTA,-0.0232
4,AGTCGTGC,0.371
5,AGAGCTCG,-0.222
6,CGATTAGA,0.0752
7,CCGACTGA,0.192
8,ACTCTTAG,0.198
9,AATCGACT,0.258
10,ACGTGACT,0.468
11,CCAGAACC,-0.1
12,GACTATCC,0.404
13,CACCTAGG,0.0188
14,GCGTCAGA,-0.116
15,AGTCACAA,0.46
16,ATCTGGCA,-0.118
17,ACAAGGGA,-0.248
18,ATTGAGTG,0.149
19,AATCGTAT,0.118
20,ATTCAAAT,0.214
21,ACTGCGTA,0.0638
